Screening data as filed in PubChem.
In the library only some 19% were active in any assay of this set; here they are far more common.
SW480 rerep: inducers of DNA re-replication in SW480 colon cancer cells. SW480 DNA re-replication, Hoechst DNA content imaging, 48 h. Potency, µM (highest dose often 46.1 µM), actives largely listed as activators. actives 1.8% (n = 340,000); further: nearly all actives have a fitted effect of over 55% in size
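First, 250 cells per well were seeded. Next, compound or vehicle (23 nL) was pinned in, plates sat 48 hr at 37 C. Finally Hoechst was added for 40 min before fluorescence scanning.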
TDP1 cell noCPT: qHTS for Inhibitors of human tyrosyl-DNA phosphodiesterase 1 (TDP1): qHTS in cells in absence of CPT; actives 15% (n = 420,000); DT40 Tdp1-/- hTDP1 cells, no CPT, ATP luminescence, 48 h; Potency, µM (series often up to 46.2 µM), usual class: inhibitors; further: nearly all actives have a fitted effect of over 55% in size
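Compound effects on proliferation are scored in DT40 Tdp1-/-;hTDP1 cells in the absence of CPT. ATP levels (CellTiter-Glo luminescence) are recorded after a ≥48 hr, 37 °C incubation.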
IL1B secr inh: inhibitors of inflammasome signaling (IL-1 beta secretion); THP-1 LPS/ATP IL-1B secretion, AlphaLISA, 16 h; hits give low values; activity change, % at 57.5 µM; actives 4.7% (n = 360,000); AID 743279; in the data active means activity change below about -50%; inconclusive means mostly about -30% to -49%
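THP-1 cells pretreated 1 hr with compounds (up to 57.5 uM final), then stimulated with LPS (250 ng/mL final) plus ATP (1.25 mM final); secreted IL-1B measured by AlphaLISA after 16 hr, decreased signal indicating inhibition.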
BCR signal inh: inhibitors of chronic active B-cell receptor signaling | actives 0.05% (n = 340,000) | AID 493014 | Potency, µM (highest dose often 46.1 µM), actives largely listed as inhibitors | ABC-DLBCL IkBa-CBG/CBR reporter, luminescence ratio, 4 h; active means well fitted inhibition curve with a large enough effect in the signal ratio, with a control signal flat, not every such curve was filed as active; inconclusive means small, poorly fitted or top-dose-only effect, or effect the other way, or a change in a side signal; the % refers to the signal ratio
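Cell line TMD8 (human ABC DLBCL), stably expressing tet-inducible CBG68-IkBa fusion and CBR; IMDM/0.5% FBS; cpd up to 46 uM; dox induction, 4 h, 37C/5% CO2; dual luminescence; green/red ratio; MG132 control.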
DT40 TDP1 CPT: DT40-hTDP1 cell growth loss with CPT. chicken DT40 Tdp1-/-;hTDP1 cells + 20 nM CPT, ATP luminescence, 48 h. AID 686979. actives 12% (n = 420,000). Potency, µM (titrated, usually from 46.2 µM), usual class: inhibitors; further: nearly all actives have a fitted effect of over 55% in size
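Cell growth measured by CellTiter-Glo luminescence after a minimum 48 h, 37 C compound exposure with 20 nM CPT in Tdp1-knockout DT40 cells stably expressing hTDP1, seeded 400/well; qHTS titration format.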
MCF10A rerep: inducers of DNA re-replication in MCF 10A breast cells | MCF 10A DNA re-replication, Hoechst nuclear intensity, 48 h | Potency, µM (top dose mostly 46.1 µM), usual class: activators | actives 2.9% (n = 350,000) | AID 624296; further: nearly all actives have a fitted effect of over 50% in size
Hits are given with their value; ! = not active in a repeat; [ ] = another dose, or the depositor's remark. Unless noted, the call rests on the fitted dose curve; in most records, active means well fitted curve in the direction sought with a large enough effect; inconclusive means small, poorly fitted or top-dose-only effect, or another doubt; inactive means no such curve, though single readings can be large; an effect the other way counts as inactive or inconclusive.

`COc1cc(OC)c(NC(=O)c2ccoc2C)cc1Cl` gave SW480 rerep inactive, TDP1 cell noCPT inconclusive, IL1B secr inh inactive, BCR signal inh inconclusive, DT40 TDP1 CPT 15µM and MCF10A rerep inconclusive.
`Cc1ccccc1C(=O)Nc1c(C(=O)N(CCN(C)C)Cc2ccco2)oc2ccccc12` gave SW480 rerep inactive, TDP1 cell noCPT inconclusive, IL1B secr inh inactive, BCR signal inh inactive, DT40 TDP1 CPT inconclusive and MCF10A rerep inactive.
Cn1c(=O)c([N+](=O)[O-])c(N2CCSCC2)c2ccccc21 was read as SW480 rerep inactive, TDP1 cell noCPT inconclusive, IL1B secr inh inactive, BCR signal inh inactive, DT40 TDP1 CPT inconclusive and MCF10A rerep inactive.
`O=c1c(O)c(-c2cc(O)c(O)c(O)c2)oc2cc(O)cc(O)c12` gave SW480 rerep inactive, TDP1 cell noCPT 18.4µM, IL1B secr inh inactive, BCR signal inh inactive, DT40 TDP1 CPT 11.2µM! and MCF10A rerep inactive.
`COc1ccc2sc3cccc(NCCN(C)C)c3c(=O)c2c1` gave TDP1 cell noCPT 10µM, IL1B secr inh inactive and DT40 TDP1 CPT 13µM.
Screening O=C(O)c1cccc(NC(=O)C23CC4CC(C2)CC(n2cnc(Cl)n2)(C4)C3)c1 returned SW480 rerep inactive, TDP1 cell noCPT inactive, IL1B secr inh inactive, BCR signal inh inactive, DT40 TDP1 CPT inactive and MCF10A rerep inactive.
`COc1nc(Nc2ccc(OC)c(Cl)c2)nc(OC)n1` gave SW480 rerep inactive, TDP1 cell noCPT inconclusive, IL1B secr inh inactive, BCR signal inh inconclusive, DT40 TDP1 CPT inactive and MCF10A rerep inactive.
For Cc1ccc(-c2csc(NCCn3c(-c4ccncc4)nc4cc(C(F)(F)F)ccc43)n2)cc1 the results were SW480 rerep inactive, TDP1 cell noCPT inconclusive, IL1B secr inh inconclusive, BCR signal inh inactive, DT40 TDP1 CPT 29µM and MCF10A rerep inconclusive.
For COc1ccc(CC2SC(=Nc3ccc(F)cc3)NC2=O)cc1 (centres undefined) the results were SW480 rerep inactive, TDP1 cell noCPT inconclusive, IL1B secr inh inactive, BCR signal inh inactive, DT40 TDP1 CPT inactive and MCF10A rerep inactive.
Screening CCN1C[C@@H]2[C@@H]3C(=O)N(Cc4ccccc4)C(=O)[C@@H]3[C@](CC)(C1=O)N2C(=O)c1ccc(F)cc1 returned SW480 rerep inactive, TDP1 cell noCPT inactive, IL1B secr inh inactive, DT40 TDP1 CPT inactive and MCF10A rerep inactive.
`COc1ccc(Cn2c(O)c(/C=N/NC(=O)c3cccnc3)c3ccccc3c2=O)cc1` gave SW480 rerep inconclusive, TDP1 cell noCPT 23µM, IL1B secr inh inactive, BCR signal inh inconclusive, DT40 TDP1 CPT 15µM and MCF10A rerep inconclusive.
`COc1ccc(C(=O)N2CCC3(CC2)CN(C(=O)Nc2cccc(C#N)c2)C3)cc1` gave TDP1 cell noCPT inconclusive and DT40 TDP1 CPT inactive.
Screening COc1ccc(C(CC(=O)Nc2ccc(C)cn2)N2Cc3ccccc3C2=O)cc1 (centres undefined) returned SW480 rerep inactive, TDP1 cell noCPT inconclusive, IL1B secr inh inactive, BCR signal inh inconclusive, DT40 TDP1 CPT inactive and MCF10A rerep inactive.
Screening Cc1ccccc1C(=O)N1CCC2CC1c1cc(Cl)ccc12 (centres undefined) returned SW480 rerep inactive, TDP1 cell noCPT inconclusive, IL1B secr inh inactive, DT40 TDP1 CPT inactive and MCF10A rerep inactive.
For Cc1occc1-c1nnc(SCC(=O)Nc2nc(-c3ccccc3)cs2)o1 the results were SW480 rerep inconclusive, TDP1 cell noCPT inconclusive, IL1B secr inh inactive, BCR signal inh inconclusive, DT40 TDP1 CPT inactive and MCF10A rerep 18µM.
Screening CCOC(=O)c1cc(-c2ccccc2)n(CCCC(=O)Nc2ccc(C)c(Cl)c2)c1C returned TDP1 cell noCPT 23µM, BCR signal inh inactive and DT40 TDP1 CPT inconclusive.
For Cc1cc(OCc2cc(C(=O)N(Cc3nccn3C)C(C)C)no2)cc(C)c1Cl the results were SW480 rerep inactive, TDP1 cell noCPT 6.5µM, IL1B secr inh inconclusive, BCR signal inh inactive, DT40 TDP1 CPT 16µM and MCF10A rerep inconclusive.
`O=S(=O)(NCc1ccc2c(c1)OCO2)c1ccc(F)c(F)c1` gave SW480 rerep inactive, TDP1 cell noCPT inactive, IL1B secr inh inactive, BCR signal inh inactive, DT40 TDP1 CPT inactive and MCF10A rerep inactive.
`COc1ccc(-c2cn3c(n2)sc2cc(C(=O)NCCCN4CCCCCC4)ccc23)cc1` gave TDP1 cell noCPT 3.3µM and DT40 TDP1 CPT 2.9µM.
For Cc1nnc(SCC(=O)Nc2cccc(S(N)(=O)=O)c2)n1-c1ccccc1 the results were SW480 rerep inactive, TDP1 cell noCPT inactive, IL1B secr inh inactive, BCR signal inh inactive, DT40 TDP1 CPT inactive and MCF10A rerep inactive.
Screening Cc1ccc(CNC(=O)C(=O)NCC2OCCCN2S(=O)(=O)c2ccc(F)cc2)cc1 (centres undefined) returned SW480 rerep inactive, TDP1 cell noCPT inactive, IL1B secr inh inactive, BCR signal inh inactive, DT40 TDP1 CPT inactive and MCF10A rerep inactive.
Cc1c(Cl)cccc1NC(=O)CC(c1ccc(F)cc1)N1Cc2ccccc2C1=O (centres undefined) was read as TDP1 cell noCPT 20.6µM and DT40 TDP1 CPT 23.1µM.
Screening COc1ccc(-n2nc3c(c2NC(=O)CCCl)CSC3)cc1 returned SW480 rerep inactive, TDP1 cell noCPT 18µM, IL1B secr inh inactive, BCR signal inh inactive, DT40 TDP1 CPT inconclusive and MCF10A rerep inactive.
For Cn1cc(C(=O)N2CCN(c3cccc(C(F)(F)F)c3)CC2)c2c3ccccc3n(C)c2c1=O the results were TDP1 cell noCPT 16µM and DT40 TDP1 CPT 23µM.
For CCC(C)(C)NC(=O)C(c1ccccc1F)N(Cc1ccco1)C(=O)Cn1nnc2ccccc21 (centres undefined) the results were SW480 rerep inactive, TDP1 cell noCPT inconclusive, IL1B secr inh inactive, BCR signal inh inactive, DT40 TDP1 CPT inactive and MCF10A rerep inactive.
Screening CCCCN(CCCC)CCNC(=O)c1cc(=O)[nH]c2ccc(S(=O)(=O)N3CCCCCC3)cc12 returned TDP1 cell noCPT 16µM, BCR signal inh inactive and DT40 TDP1 CPT inconclusive.
For Cc1ccc(-c2nnc(Nc3cccc(O)c3)c3ccccc23)cc1S(=O)(=O)N1CCOCC1 the results were TDP1 cell noCPT 11.6µM and DT40 TDP1 CPT inconclusive.
For COCCn1c(=O)c(-c2cccc(C#N)c2)nc2cnc(N3CCN(C)CC3)nc21 the results were TDP1 cell noCPT inactive and DT40 TDP1 CPT inactive.
CCN(CC)C(=O)C1CCCN(c2ccc([N+](=O)[O-])cc2/C=N/NC(=O)c2cccc([N+](=O)[O-])c2)C1 (centres undefined) was read as SW480 rerep inactive, TDP1 cell noCPT inconclusive, IL1B secr inh inconclusive, BCR signal inh inactive, DT40 TDP1 CPT 21µM and MCF10A rerep inactive.
